# VLA-4 inh: inhibition in a human VLA-4 binding assay | AID 2557 | 330,000 compounds, 0.2% hits | P13612 | VLA-4 expressing cells, ligand binding flow cytometry | inhibition, % (about 7 µM as worked out from the volumes in the protocol); in the data active means inhibition above about 50%
# ALR inh: blocks human ALR sulfhydryl oxidase activity; P55789; inhibition, % (no concentration beside the values); 290,000 compounds, 3.8% hits; purified ALR, DTT oxidation, H2O2 HRP-luminol luminescence;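 active means mean replicate inhibition above about 79%, with every replicate also reaching it, limit read from the data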
# Target sequence (P55789 whole entry, looked up): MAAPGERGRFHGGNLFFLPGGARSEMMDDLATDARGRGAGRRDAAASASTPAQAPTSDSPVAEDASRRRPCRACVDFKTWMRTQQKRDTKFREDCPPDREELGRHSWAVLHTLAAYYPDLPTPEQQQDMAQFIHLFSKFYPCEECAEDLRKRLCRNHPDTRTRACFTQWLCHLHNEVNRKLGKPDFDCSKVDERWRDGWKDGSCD
# A1 inh: inhibitors of the anti-apoptotic protein A1, read as caspase activation. 330,000 compounds, 0.066% hits. MEF A1-2A-BIM cells, Caspase-Glo 3/7 luminescence, 3 h; percent of clofoctol response, vehicle zero. caspase activation, % (test concentration not listed). AID 2462;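 active means over half of replicate activation scores above 10%, or exactly half above 10 with the replicate mean above 10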
# Mot1-301 SUMO: inhibitors of SUMOylation pathway: yeast Mot1-301 growth rescue. S. cerevisiae Mot1-301 growth rescue, ATP luminescence, 38.5C; percent above DMSO median, 100 means doubled. growth rescue, % at 18.8 µM. 320,000 compounds, 1% hits. AID 2716;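 active means every valid replicate shows activation above 250% relative to neutral control wells; inactive means the rest, any valid replicate at or below 250%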
# Efflux pump inh: blocks antifungal efflux pumps in multiplex yeast assay. S. cerevisiae Candida pump triplex, Nile Red efflux. inhibition, % at 10 µM. 330,000 compounds, 0.44% hits;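 active means plate passing quality check with inhibition over a set limit, or well fluorescence over plate mean plus 4 SD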;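 further: Nile Red retained in pooled yeast measured as flow cytometry median fluorescence; higher means more Nile Red kept so more efflux inhibition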
# AHR activator: activates the human aryl hydrocarbon receptor; AID 2796; 320,000 compounds, 2.5% hits; AHR-responsive luciferase reporter cells, luminescence; activation, % at 5 µM; P35869; in the data active means activation above about 47%
# Cmpd fluor yeast: compound fluorescence in yeast efflux pump counter-screen. S. cerevisiae AD/pABC3, flow cytometry. fluorescence ratio to DMSO, % at 10 µM. shares compounds with Efflux pump inh. 1,700 compounds, 4% hits. AID 588517;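 active means fluorescence ratio to DMSO above its plate's cutoff, the plate mean ratio plus 5 SD, cut at about 210% in these data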;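 further: unstained yeast with no Nile Red so the signal is compound autofluorescence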
# Mdr1 pump inh: inhibitors of Candida albicans Mdr1 efflux pump. 1,700 compounds, 1% hits. inhibition, % at 10 µM. shares compounds with Efflux pump inh. S. cerevisiae AD/CaMDR1, Nile Red efflux, flow cytometry; in the data active means inhibition above about 26%;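 further: higher means more Nile Red retained so more efflux inhibition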
# CaCdr2 efflux inh: blocks the Candida albicans Cdr2 efflux pump in yeast | shares compounds with Efflux pump inh | AID 588520 | 1,700 compounds, 4% hits | S. cerevisiae AD/CaCDR2, Nile Red retention, flow cytometry | Nile Red retention ratio vs DMSO, % at 10 µM; in the data active means Nile Red retention ratio vs DMSO above about 190%;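 further: higher ratio means more blocking of Cdr2 efflux of the dye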
# Cdr1 pump inh: Candida Cdr1 efflux pump inhibition; shares compounds with Efflux pump inh; S. cerevisiae AD/CaCDR1, Nile Red efflux, flow cytometry; inhibition, % at 10 µM; 1,700 compounds, 1% hits;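 active means inhibition above the screen-wide mean plus twice its standard deviation, cut at about 32% in these data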
# A number is an active result; n = inactive; x = no result shown; + = active, no number. The list is not random: actives were taken first. Their share in the collection is about 7.2%.
SMILES,VLA-4 inh,ALR inh,A1 inh,Mot1-301 SUMO,Efflux pump inh,AHR activator,Cmpd fluor yeast,Mdr1 pump inh,CaCdr2 efflux inh,Cdr1 pump inh
CCn1ncc(/C=N\NC(=O)COc2cc(C)cc(C)c2)c1C,n,n,n,n,12.6,n,n,n,n,n
O=C(CNC(=O)c1ccc(F)cc1)N/N=C/c1cn[nH]c1-c1ccccc1,n,n,n,n,n,n,x,x,x,x
C/C(Cl)=C\C[N+](C)(C)CC(=O)OCCc1ccccc1,n,n,n,n,0.5,n,n,n,n,n
Cc1cc(C)c(NC(=O)CSc2nnc(-c3ccncc3)n2Cc2ccco2)c(Cl)c1,n,n,n,n,1.3,n,n,n,n,n
COc1cc(-c2nc3ccccn3c2N)ccc1O,n,x,n,n,n,n,x,x,x,x
CNCc1ccccc1OCC(=O)Nc1ccccc1,n,n,n,n,8.2,n,n,n,n,n
O=c1cc(-c2ccccc2)oc2ccccc12,n,x,n,n,n,n,x,x,x,x
O=C(NCC(c1cccs1)N1CCOCC1)c1ccc(Cl)c(S(=O)(=O)N2CCOCC2)c1 (centres undefined),n,n,n,n,1.1,n,n,n,n,n
O=C(CN1C2=NCCN2c2ccccc21)c1ccc2c(c1)OCO2,n,n,n,n,n,n,x,x,x,x
CN(C)S(=O)(=O)c1ccc(N2CCCC2)c(C(=O)Nc2ccc(F)cc2F)c1,n,n,n,n,n,n,x,x,x,x
COc1cc2c(cc1NC(=O)CSc1nnc(Cc3cccs3)n1Cc1ccco1)oc1ccccc12,x,n,n,n,n,n,n,n,n,n
CCCc1ccc(OCc2ccc(C(=O)O)o2)c(OC)c1,n,n,n,n,n,n,x,x,x,x
O=C(Nc1cccc(S(=O)(=O)N2CCCCC2)c1)c1ccc(S(=O)(=O)C(F)F)cc1,n,n,n,n,n,n,x,x,x,x
O=C(O)c1ccc(Nc2nc3c(s2)CCCC3)cc1,n,n,n,n,n,n,x,x,x,x
O=C(CCC1CCCC1)NNC(=O)c1ccc(F)cc1,n,n,n,n,n,n,x,x,x,x
CCn1c(SCC(=O)N/N=C/C(C)=C/c2ccco2)nnc1-c1ccccc1,n,n,n,n,0.8,n,n,n,n,n
Cc1nn(-c2ccccc2)c(C)c1NC(=O)COC(=O)/C=C/c1ccccc1,n,n,n,n,n,n,x,x,x,x
CCOc1ccccc1NC(=S)NC1CC2CCC1C2 (centres undefined),n,n,n,n,1.1,n,n,n,n,n
O=C(CSc1nc(-c2ccccc2)cc(=O)[nH]1)Nc1ccccc1,n,n,n,n,n,n,x,x,x,x
CCOC(=O)CC(=O)Nc1ccc(C)cc1,n,n,n,n,n,n,x,x,x,x
Cc1ccc(S(=O)(=O)Cn2nnnc2C(CC(C)C)N2CCN(c3ccccc3)CC2)cc1 (centres undefined),n,n,n,n,0.9,n,n,n,n,n
CCn1c(CNc2ccc(Cl)cc2)nnc1SCc1ccccc1,n,n,n,n,n,n,x,x,x,x
Oc1ccc(N=Nc2c(O)ccc3ccccc23)cc1,n,n,n,n,0.8,79.3,n,n,204.3,n
O=C(Nc1ccc2c(c1)OCO2)N1CCC(CO)(CC2CCCCO2)CC1 (centres undefined),n,n,n,n,n,n,x,x,x,x
S=c1[nH]nc(CCc2ccccc2)n1-c1ccccc1,n,n,n,n,n,n,x,x,x,x
SMILES,VLA-4 inh,ALR inh,A1 inh,Mot1-301 SUMO,Efflux pump inh,AHR activator,Cmpd fluor yeast,Mdr1 pump inh,CaCdr2 efflux inh,Cdr1 pump inh
Cc1nc(C)c(C(=O)N(c2ccc(F)cc2)C(C(=O)NCC2CCCO2)c2ccccc2)s1 (centres undefined),n,x,n,n,n,n,x,x,x,x
Cc1cc(C(=O)NC2CC(C)(C)Cc3c2cnn3-c2ccc(F)cc2)no1 (centres undefined),n,n,n,n,n,n,n,n,n,n
O=C(NCc1ccco1)c1cc(S(=O)(=O)NC2CC2)ccc1Br,n,n,n,n,n,n,x,x,x,x
Cc1cccc(C(=O)N2CCC(=O)N(C(COCc3cccc(C(F)(F)F)c3)Cc3ccccc3)CC2)c1 (centres undefined),n,n,n,n,1.0,n,n,n,n,n
CCOC(=O)c1c(C)n(O)c2ccc(Cl)cc2c1=O,n,n,x,n,n,n,x,x,x,x
Cc1cc(Oc2ccccc2)nc(SCC(=O)Nc2ccc(Cl)c(Cl)c2)n1,n,n,n,n,n,n,x,x,x,x
CC(CCc1ccccc1)NC(=O)c1ccc(NC(=O)c2cccc(Br)c2)cc1 (centres undefined),n,n,n,n,6.5,n,n,n,n,n
COc1ccc(/C=C2\SC(c3ccc(C)cc3)=NC2=O)cc1OC,n,n,n,n,0.8,n,n,n,n,n
O=C(c1cccs1)c1no[n+]([O-])c1C(=O)c1cccs1,n,n,n,n,0.9,n,n,n,287.4,n
COc1ccc(-n2c(SCC(=O)NCC3CCCO3)nc3c([nH]c4ccccc43)c2=O)cc1 (centres undefined),n,n,n,n,n,n,x,x,x,x
N#CCCn1cc(/C=N/NC(N)=S)c(-c2ccccc2)n1,n,n,n,n,n,n,x,x,x,x
O=C(CN(Cc1ccccc1)C(=O)CNS(=O)(=O)c1ccc(F)cc1)NCC1CCCO1 (centres undefined),n,n,n,n,n,n,x,x,x,x
O=C(O)C1Sc2[nH]c(=O)sc2C2c3cc(Br)ccc3OC(=O)C12 (centres undefined),n,x,n,n,1.5,n,n,n,n,n
Cc1cccc(C)c1NC(=O)C1CC2CCC1C2 (centres undefined),n,x,n,n,0.8,n,n,n,n,n
CCCOc1ccc(-c2c(C(=O)N/N=C/c3ccc(OCC)cc3)nnn2-c2nonc2N)cc1,n,n,n,n,n,n,x,x,x,x

# Screening data (PubChem)
